# From PubChem BioAssay
# Unmarked numbers belong to inactive results. For some of these results: Results with a measured potency or affinity are listed apart. Calls of active or inactive are those of the source. Unless noted, how the calls were made is not given here.
# Experiments:
# [1] = antimalarial activity against Dd2 strain (AID 2302;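 active means growth inhibition above 50% at the single 2 µM test dose, taken to imply half-maximal potency below 2 µM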;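 further: 0% = DMSO untreated growth and 100% = chloroquine plus artemisinin killed control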); settings: P. falciparum Dd2 in RBCs, LDH growth readout, 72 h; at 2 µM; active compounds read high
# [2] = HepG2 cytotoxicity, primary screen, cytotoxicity control for P. falciparum antimalarial project, cell-based, ATP luminescence (AID 2303;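 active means inhibition above 50%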;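 further: 0% = DMSO wells and 100% = digitonin-killed cells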); settings: HepG2 viability, 24-48 h, at 10 µM, active compounds read high
# [3] = biological target: L-lactate dehydrogenase (Plasmodium falciparum (isolate CDC / Honduras)) (UniProt Q27743); assay: PfLDH activity inhibition – cell lysate, 3D7 strain, counter-screen for P. falciparum growth inhibition project (AID 2304);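 further: 0% = vehicle and 100% = reference inhibitor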; settings: P. falciparum 3D7 crude extract, LDH APAD/NBT absorbance; at 2 µM; active compounds read high
# [4] = inhibition of 3D7 malaria parasite growth – strain 3D7 (AID 2306);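 further: 0% = DMSO wells and 100% = chloroquine plus artemisinin control wells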; settings: P. falciparum 3D7 erythrocytic growth, LDH absorbance, 72 h; at 2 µM; active compounds read high
# [5] = biological target: Calcium-dependent protein kinase 1 (Plasmodium falciparum (isolate 3D7)) (UniProt P62344); assay: PfCDPK1 kinase inhibitors, biochemical, TCAMS library (AID 1159585; cut-off not given, nearly all actives have IC50 up to about 0.98 µM;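 further: inhibitors leave more ATP so luminescence rises with inhibition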); settings: recombinant PfCDPK1, Kinase-Glo ATP depletion luminescence
# [6] = biological target: Plasmodium falciparum protein kinase 6 (PK6, PF3D7_1337100) (UniProt Q8IDW1); assay: PfPK6 kinase inhibitors, biochemical, TCAMS library (AID 1159586); settings: recombinant PfPK6, Kinase-Glo ATP depletion luminescence
# [7] = biological target: Protein kinase 7 (PK7), Plasmodium falciparum 3D7 (PF3D7_0213400) (UniProt Q7YTF7); assay: inhibition of Plasmodium PK7 catalytic activity – biochemical, TCAMS antimalarial set, Kinase-Glo luminescence (AID 1159587); settings: recombinant PfPK7, Kinase-Glo ATP depletion luminescence
# [8] = biological target: Calcium-dependent protein kinase 4 (Plasmodium falciparum (isolate 3D7)) (UniProt Q8IBS5); assay: PfCDPK4 kinase inhibitors, biochemical, TCAMS library (AID 1159588; cut-off not given, nearly all actives have IC50 up to about 0.91 µM); settings: recombinant PfCDPK4, Kinase-Glo ATP depletion luminescence
# Chain of Calcium-dependent protein kinase 4 (Plasmodium falciparum (isolate 3D7)) (Q8IBS5 whole entry, looked up): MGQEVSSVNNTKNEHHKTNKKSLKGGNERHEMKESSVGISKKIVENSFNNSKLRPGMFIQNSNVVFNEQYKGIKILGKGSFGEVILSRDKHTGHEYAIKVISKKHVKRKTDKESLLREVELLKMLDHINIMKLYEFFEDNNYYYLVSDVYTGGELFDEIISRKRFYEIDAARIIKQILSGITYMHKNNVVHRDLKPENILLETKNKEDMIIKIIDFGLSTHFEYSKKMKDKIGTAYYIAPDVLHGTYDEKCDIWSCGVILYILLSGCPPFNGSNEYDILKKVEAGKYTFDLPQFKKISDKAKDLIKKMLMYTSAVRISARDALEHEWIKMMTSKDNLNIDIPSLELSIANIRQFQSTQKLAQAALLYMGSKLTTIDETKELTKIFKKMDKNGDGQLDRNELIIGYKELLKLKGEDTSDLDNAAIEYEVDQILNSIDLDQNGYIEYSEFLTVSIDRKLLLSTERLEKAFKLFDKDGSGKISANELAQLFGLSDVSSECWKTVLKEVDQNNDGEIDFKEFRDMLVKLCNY
# Chain of Protein kinase 7 (PK7), Plasmodium falciparum 3D7 (PF3D7_0213400) (Q7YTF7 1-343): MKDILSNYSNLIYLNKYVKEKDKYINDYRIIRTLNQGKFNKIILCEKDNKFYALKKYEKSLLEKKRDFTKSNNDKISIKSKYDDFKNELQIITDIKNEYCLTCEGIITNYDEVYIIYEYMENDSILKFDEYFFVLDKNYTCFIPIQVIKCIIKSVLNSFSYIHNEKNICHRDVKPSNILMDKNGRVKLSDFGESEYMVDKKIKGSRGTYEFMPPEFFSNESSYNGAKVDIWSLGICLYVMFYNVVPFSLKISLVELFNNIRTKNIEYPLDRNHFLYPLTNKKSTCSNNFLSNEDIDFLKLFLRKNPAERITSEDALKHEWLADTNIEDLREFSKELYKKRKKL
# Chain of L-lactate dehydrogenase (Plasmodium falciparum (isolate CDC / Honduras)) (Q27743 whole entry, looked up): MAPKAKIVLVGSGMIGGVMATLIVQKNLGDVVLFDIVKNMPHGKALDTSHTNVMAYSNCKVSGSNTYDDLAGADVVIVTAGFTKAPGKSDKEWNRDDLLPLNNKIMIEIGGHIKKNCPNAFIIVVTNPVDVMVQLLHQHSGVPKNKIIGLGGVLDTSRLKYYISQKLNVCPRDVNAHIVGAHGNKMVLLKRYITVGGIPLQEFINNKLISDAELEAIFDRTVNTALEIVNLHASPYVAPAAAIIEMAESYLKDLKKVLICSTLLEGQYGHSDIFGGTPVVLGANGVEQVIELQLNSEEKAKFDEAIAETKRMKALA
# Chain of Calcium-dependent protein kinase 1 (Plasmodium falciparum (isolate 3D7)) (P62344 whole entry, looked up): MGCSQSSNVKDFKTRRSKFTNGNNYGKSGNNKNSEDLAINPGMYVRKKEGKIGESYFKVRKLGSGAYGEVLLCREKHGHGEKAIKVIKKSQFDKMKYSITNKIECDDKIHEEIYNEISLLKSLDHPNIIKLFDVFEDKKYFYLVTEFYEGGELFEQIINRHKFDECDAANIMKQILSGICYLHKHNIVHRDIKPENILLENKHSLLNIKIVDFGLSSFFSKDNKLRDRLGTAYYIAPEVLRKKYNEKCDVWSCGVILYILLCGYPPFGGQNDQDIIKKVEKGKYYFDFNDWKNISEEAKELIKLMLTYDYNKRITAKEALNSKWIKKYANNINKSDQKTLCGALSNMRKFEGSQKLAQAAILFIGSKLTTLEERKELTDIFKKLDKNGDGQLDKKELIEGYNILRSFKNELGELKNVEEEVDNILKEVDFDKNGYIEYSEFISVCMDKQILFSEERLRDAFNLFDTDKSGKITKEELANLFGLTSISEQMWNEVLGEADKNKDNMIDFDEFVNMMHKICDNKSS
# Chain of Plasmodium falciparum protein kinase 6 (PK6, PF3D7_1337100) (Q8IDW1 1-305): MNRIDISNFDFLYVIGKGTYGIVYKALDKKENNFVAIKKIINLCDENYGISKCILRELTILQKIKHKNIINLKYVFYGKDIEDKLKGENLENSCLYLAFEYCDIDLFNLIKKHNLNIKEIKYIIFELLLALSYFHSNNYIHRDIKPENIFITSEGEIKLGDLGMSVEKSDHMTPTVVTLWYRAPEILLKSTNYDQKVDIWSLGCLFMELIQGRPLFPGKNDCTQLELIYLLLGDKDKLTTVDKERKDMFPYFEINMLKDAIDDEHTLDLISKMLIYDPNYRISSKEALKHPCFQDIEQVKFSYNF
SMILES,growth inhibition [1],inhibition [2],inhibition [3],growth inhibition [4],outcome [5],outcome [6],outcome [7],outcome [8]
COc1ccc(CCOc2c(C)nc(N)nc2N)cc1OC,22%,66% (active),4%,96% (active),inactive,inactive,inactive,inactive
C=C(C)COc1ccc(-c2n[nH]c(C(F)(F)F)c2-c2ccccc2OC)c(O)c1,72% (active),19%,-5%,98% (active),inactive,inactive,inactive,inactive
O=C(Cn1c(CCc2cccc(F)c2F)nc(=O)c2ccccc21)N(Cc1ccc(-c2ccc(C(F)(F)F)cc2)cc1)C1CCN(C2CCSCC2)CC1,93% (active),97% (active),0%,99% (active),inactive,inactive,inactive,inactive
COc1ccc(CNCc2ccc(-c3ccc(-c4nc5ccccc5[nH]4)cc3)cc2)cc1,89% (active),63% (active),-4%,103% (active),inactive,inactive,inactive,inactive
O=c1cc(NCCCNCc2sc(Br)nc2Br)[nH]c2ccccc12,44%,1%,-2%,92% (active),inactive,inactive,inactive,inactive
COC(=O)c1sc(-c2ccc(Cl)cc2)cc1N(CCCN1CCC(N2CCCCC2)CC1)S(=O)(=O)c1ccc(C)cc1,86% (active),25%,-2%,103% (active),inactive,inactive,inactive,inactive
COc1ccc(F)cc1-c1ccccc1CNC(=O)CN(C)S(=O)(=O)c1cc(C)cc(Cl)c1C,73% (active),-3%,-2%,92% (active),inactive,inactive,inactive,inactive
Cc1ccoc1C(=O)Nc1cccc(-c2cccc(-c3nc4ccc(C(F)(F)F)cc4[nH]3)c2)c1,37%,39%,-6%,98% (active),inactive,inactive,inactive,inactive
CN1CCN(c2ccnc3ccc(NC(=O)Nc4c(Cl)cccc4Cl)cc23)CC1,12%,11%,-1%,96% (active),inactive,inactive,inactive,inactive
CC(C)c1cn2c3c(cc(C(=O)N[C@@H](Cc4ccccc4)[C@H](O)CNC4CCCCC4)cc13)N(C)S(=O)(=O)CC2,99% (active),9%,0%,98% (active),inactive,inactive,inactive,inactive
CO/C(=C\C=C\c1cc2cc(Cl)c(Cl)cc2[nH]1)C(=O)NCCCN1CCN(c2cccc(OCC(=O)Nc3ccccc3)c2)CC1,81% (active),49%,-1%,100% (active),inactive,inactive,inactive,inactive
CCCn1c(SCC(=O)Nc2cc(Cl)ccc2Cl)n[nH]c1=O,53% (active),-5%,-2%,88% (active),inactive,inactive,inactive,inactive
COc1ccc2nc3cc(Cl)ccc3c(NCCCCCCNc3c4ccc(Cl)cc4nc4ccc(OC)cc34)c2c1,79% (active),20%,-5%,96% (active),inactive,inactive,inactive,inactive
COc1cccc(C2C(C(=O)Nc3ccccc3)=C(C)N=c3s/c(=C\c4ccc(O)cc4)c(=O)n32)c1 (stereo not drawn),97% (active),15%,6%,97% (active),inactive,inactive,inactive,inactive
Nc1c2c(nc3ccc(NC(=O)CCCCCc4ccccc4)cc13)CCCC2,36%,32%,4%,102% (active),inactive,inactive,inactive,inactive
CCCCc1cc(NCC)nc(Nc2cccc(OC)c2)n1,69% (active),9%,-4%,97% (active),inactive,inactive,inactive,inactive
Cc1nn(-c2ccccc2)c2nc(-c3ccccc3)cc(C(=O)N3CCOCC3)c12,67% (active),6%,6%,93% (active),inactive,inactive,inactive,inactive
O=C(/C=C/c1ccc(Cl)c(Cl)c1)NCCCCCN1CCC(CCNC(=O)Cc2ccc(Cl)cc2)CC1,0%,45%,-8%,83% (active),inactive,inactive,inactive,inactive
Nc1c2c(nc3ccc(NC(=O)c4ccccc4)cc13)CCCC2,8%,0%,-8%,99% (active),inactive,inactive,inactive,inactive
Cc1ccc(NC(=O)c2cc(S(=O)(=O)NC(C)(C)C)ccc2C)nc1,80% (active),-1%,-2%,86% (active),inactive,inactive,inactive,inactive
Cc1ccc(Nc2ccnc3ccc(C(F)(F)F)cc23)cc1O,69% (active),23%,-6%,102% (active),inactive,inactive,inactive,inactive

SMILES,growth inhibition [1],inhibition [2],inhibition [3],growth inhibition [4],outcome [5],outcome [6],outcome [7],outcome [8]
COc1ccc2cc(C(C)NC3CCN(c4cccc(NC(=O)c5ccncc5)c4)CC3)ccc2c1 (stereo not drawn),6%,13%,-1%,91% (active),inactive,inactive,inactive,inactive
COc1ccc(NC(=O)Nc2cccc(-c3cccc(-c4nc5ccccc5[nH]4)c3)c2)cc1,41%,41%,3%,101% (active),inactive,inactive,inactive,inactive
COc1ccc2nccc(N3CCC(NCc4ccc5c(n4)NC(=O)CS5)CC3)c2n1,63% (active),14%,6%,100% (active),inactive,inactive,inactive,inactive
O=C(C=Cc1ccc(Cl)c(Cl)c1)NCCCCCN1CCC(CCNC(=O)c2ccc3c(c2)OCO3)CC1,2%,35%,-3%,99% (active),inactive,inactive,inactive,inactive
Cc1cccc2[nH]c(-c3ccc(-c4ccc(CNCC5CCCO5)cc4)s3)nc12 (stereo not drawn),96% (active),11%,-5%,100% (active),inactive,inactive,inactive,inactive
c1cc(C2=N[C@H]3CCCC[C@@H]3N2)ccc1OCCCOc1ccc(C2=N[C@@H]3CCCC[C@H]3N2)cc1,64% (active),-7%,-3%,99% (active),inactive,inactive,inactive,inactive
FC(F)(F)c1ccc2nc(-c3ccc(-c4cccc(CNCC5CCCO5)c4)s3)[nH]c2c1 (stereo not drawn),99% (active),37%,-7%,99% (active),inactive,inactive,inactive,inactive
COc1c(CCNCCCCNCCc2cc(Cl)c3ccccc3c2OC)cc(Cl)c2ccccc12,100% (active),99% (active),-7%,99% (active),inactive,inactive,inactive,inactive
COc1ccc(CNc2ccc3nc(N)nc(N)c3c2)cc1,84% (active),39%,-4%,99% (active),inactive,inactive,inactive,inactive
CCOc1ccc2nc(C)cc(NN=Cc3ccccc3Cl)c2c1,100% (active),11%,-4%,101% (active),inactive,inactive,inactive,inactive
C#Cc1cccc(NC(=O)[C@H](CC2CCCCC2)Nc2ccc(C#N)c3ccccc23)c1,99% (active),48%,-1%,100% (active),inactive,inactive,inactive,inactive
Cc1noc(C)c1-c1cccc(CNCc2cccc(-c3ccc(-c4nc5c(C)cccc5[nH]4)cc3)c2)c1,69% (active),24%,6%,103% (active),inactive,inactive,inactive,inactive
COc1ccc(C(=O)CCC(=O)N(Cc2ccc(-c3ccc(CNCCc4ccc(S(C)(=O)=O)cc4)cn3)cc2)C2C[C@@H]3CC[C@H]2C3)cc1F (stereo partly drawn),34%,5%,0%,97% (active),inactive,inactive,inactive,inactive
O=C1NC(=O)C(c2ccc(Cl)cc2)=C1Nc1cccc(S(=O)(=O)C(F)(F)F)c1,51% (active),1%,-2%,99% (active),inactive,inactive,inactive,inactive
Cc1ccc(CNc2ccc3ncc(-c4cccc(C(=O)NCCN(C)C)c4)n3n2)c(C)c1,78% (active),97% (active),-3%,100% (active),inactive,inactive,inactive,inactive
Cc1cc(C(F)(F)F)cc(-n2ncc(-c3ccc(C(=O)NCCNCc4ccccc4)cc3)c2N)n1,9%,98% (active),-1%,91% (active),inactive,inactive,inactive,inactive
CC(=O)Nc1ccc(C(=O)Nc2cccc(-c3ccc(-c4nc5ccc(F)cc5[nH]4)cc3)c2)cn1,99% (active),10%,-6%,99% (active),inactive,inactive,inactive,inactive
COc1ccc2nccc([C@@H](O)CN3CCC(NCCOc4ccc(F)cc4Cl)CC3)c2c1,85% (active),1%,3%,99% (active),inactive,inactive,inactive,inactive
O=C(CCCC(=O)Nc1ccc(C2=NCCN2)cc1)Nc1ccc(C2=NCCN2)cc1,81% (active),3%,2%,91% (active),inactive,inactive,inactive,inactive
CC(=O)OC[C@H]1O[C@@H](C#Cc2ccccc2)[C@H](OC(C)=O)[C@@H](OC(C)=O)[C@@H]1OC(C)=O,90% (active),5%,0%,95% (active),inactive,inactive,inactive,inactive
